Data: the supplement of paper PMC6897291
Structures can show the parent of a compound that is named as a salt.

What was measured:
U-2932 [1] = test: growth inhibition by drug alone (1 - RLU/untreated control) (fraction); higher = stronger inhibition; conditions: 177Lu-lilotomab satetraxetan 0 ug/ml
Summary of the method: (§1)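 With or without 18 h pretreatment by a radiolabelled anti-CD37 antibody conjugate (~600 MBq/mg; 0.5 µg/ml RIVA, 1 µg/ml U-2932), RIVA and U-2932 cells were washed and plated at 3,000 cells/well. Pre-printed compound doses were 10/100 nM for RIVA and 10/1,000 nM for U-2932. Growth inhibition uses RealTime-Glo RLU relative to the untreated no-drug wells. The calculation is 1 − RLU/mean of 48 such wells per plate, with reads daily from day 3 after 1 h at 37°C.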

RIVA [2] = test: as above; conditions: 177Lu-lilotomab satetraxetan 0 ug/ml
Summary of the method: as §1

U-2932 [3] = test: growth inhibition by drug plus 177Lu-lilotomab satetraxetan (1 - RLU/untreated control) (fraction); higher = stronger inhibition; conditions: 177Lu-lilotomab satetraxetan 1 ug/ml
Summary of the method: as §1

RIVA [4] = test: as above; conditions: 177Lu-lilotomab satetraxetan 0.5 ug/ml
Summary of the method: as §1

Compound | growth inhibition by drug alone (U-2932 [1]; 10 nM, time (day): 3) | growth inhibition by drug alone (U-2932 [1]; 10 nM, time (day): 4) | growth inhibition by drug alone (U-2932 [1]; 10 nM, time (day): 5) | growth inhibition by drug alone (U-2932 [1]; 10 nM, time (day): 6) | growth inhibition by drug alone (U-2932 [1]; 1000 nM, time (day): 3) | growth inhibition by drug alone (U-2932 [1]; 1000 nM, time (day): 4) | growth inhibition by drug alone (U-2932 [1]; 1000 nM, time (day): 5) | growth inhibition by drug alone (U-2932 [1]; 1000 nM, time (day): 6) | growth inhibition by drug alone (RIVA [2]; 10 nM, time (day): 3) | growth inhibition by drug alone (RIVA [2]; 10 nM, time (day): 4) | growth inhibition by drug alone (RIVA [2]; 10 nM, time (day): 5) | growth inhibition by drug alone (RIVA [2]; 10 nM, time (day): 6) | growth inhibition by drug alone (RIVA [2]; 100 nM, time (day): 3) | growth inhibition by drug alone (RIVA [2]; 100 nM, time (day): 4) | growth inhibition by drug alone (RIVA [2]; 100 nM, time (day): 5) | growth inhibition by drug alone (RIVA [2]; 100 nM, time (day): 6) | growth inhibition by drug plus 177Lu-lilotomab satetraxetan (U-2932 [3]; 10 nM, time (day): 3) | growth inhibition by drug plus 177Lu-lilotomab satetraxetan (U-2932 [3]; 10 nM, time (day): 4) | growth inhibition by drug plus 177Lu-lilotomab satetraxetan (U-2932 [3]; 10 nM, time (day): 5) | growth inhibition by drug plus 177Lu-lilotomab satetraxetan (U-2932 [3]; 10 nM, time (day): 6) | growth inhibition by drug plus 177Lu-lilotomab satetraxetan (U-2932 [3]; 1000 nM, time (day): 3) | growth inhibition by drug plus 177Lu-lilotomab satetraxetan (U-2932 [3]; 1000 nM, time (day): 4) | growth inhibition by drug plus 177Lu-lilotomab satetraxetan (U-2932 [3]; 1000 nM, time (day): 5) | growth inhibition by drug plus 177Lu-lilotomab satetraxetan (U-2932 [3]; 1000 nM, time (day): 6) | growth inhibition by drug plus 177Lu-lilotomab satetraxetan (RIVA [4]; 10 nM, time (day): 3) | growth inhibition by drug plus 177Lu-lilotomab satetraxetan (RIVA [4]; 10 nM, time (day): 4) | growth inhibition by drug plus 177Lu-lilotomab satetraxetan (RIVA [4]; 10 nM, time (day): 5) | growth inhibition by drug plus 177Lu-lilotomab satetraxetan (RIVA [4]; 10 nM, time (day): 6) | growth inhibition by drug plus 177Lu-lilotomab satetraxetan (RIVA [4]; 100 nM, time (day): 3) | growth inhibition by drug plus 177Lu-lilotomab satetraxetan (RIVA [4]; 100 nM, time (day): 4) | growth inhibition by drug plus 177Lu-lilotomab satetraxetan (RIVA [4]; 100 nM, time (day): 5) | growth inhibition by drug plus 177Lu-lilotomab satetraxetan (RIVA [4]; 100 nM, time (day): 6)
CCOc1cc(C(=O)Nc2ccc(Cl)c(-c3nc4ccccc4[nH]3)c2)cc(OCC)c1OCC | -0.0835 | 0.00922 | -0.0921 | -0.101 | 0.0527 | 0.106 | 0.057 | 0.0205 | 0.0892 | 0.061 | 0.00986 | -0.126 | 0.409 | 0.248 | 0.22 | 0.167 | -0.0124 | 0.0291 | 0.0337 | 0.147 | 0.147 | 0.267 | 0.28 | 0.362 | 0.452 | 0.548 | 0.564 | 0.568 | 0.625 | 0.648 | 0.668 | 0.654
C[N+](C)([O-])CCNc1ccc(NCC[N+](C)(C)[O-])c2c1C(=O)c1c(O)ccc(O)c1C2=O [Banoxantrone dihydrochloride] | -0.0281 | -0.0255 | -0.149 | -0.168 | -0.0598 | -0.0493 | -0.082 | -0.106 | -0.171 | -0.248 | -0.397 | -0.545 | -0.338 | -0.41 | -0.557 | -0.705 | -0.00903 | 0.0168 | 0.0134 | -0.00428 | 0.0744 | 0.142 | 0.219 | 0.381 | 0.391 | 0.472 | 0.484 | 0.498 | 0.446 | 0.551 | 0.571 | 0.588
COc1cccc2c1C(=O)c1c(O)c3c(c(O)c1C2=O)C[C@@](O)(C(=O)CO)C[C@@H]3O[C@H]1C[C@H](N)[C@H](O)[C@H](C)O1 [Doxorubicin (Adriamycin)] | 0.258 | 0.293 | 0.356 | 0.433 | 0.974 | 0.983 | 0.986 | 0.988 | 0.198 | 0.324 | 0.365 | 0.391 | 0.62 | 0.794 | 0.872 | 0.915 | 0.422 | 0.492 | 0.589 | 0.687 | 0.979 | 0.986 | 0.989 | 0.99 | 0.831 | 0.879 | 0.909 | 0.933 | 0.869 | 0.928 | 0.952 | 0.968
CC(C)c1ccc(Cn2ccc3c4c(N)nc(NC5CC5)nc4ccc32)cc1 | 0.155 | 0.138 | 0.0759 | 0.0356 | 0.976 | 0.977 | 0.982 | 0.985 | 0.0749 | 0.155 | 0.0828 | -0.0413 | 0.639 | 0.486 | 0.491 | 0.444 | 0.151 | 0.196 | 0.261 | 0.274 | 0.982 | 0.983 | 0.986 | 0.989 | 0.658 | 0.702 | 0.716 | 0.712 | 0.787 | 0.778 | 0.786 | 0.799
